Source: PubChem (University of Kansas High Throughput Screening Laboratory)
The sample as a whole holds a higher share of hits than the screen did.
mHTT-CaM PPI inh = disrupts binding of mutant huntingtin to calmodulin; inhibition, % at 15 µM; 190,000 compounds, 3.6% hits; P42858; AlphaScreen His-mHTT/GST-CaM binding, luminescence
Pf apPOL block = Pf-apPOL DNA polymerase inhibition | Recombinant Pf-apPOL, molecular beacon fluorescence, 1.5 h | inhibition, % at 10 µM | 210,000 compounds, 0.25% hits
A number is an active result; i = inactive; nt = no result shown. Cut-off read from the data, not from the text of the source: active = inhibition above about 50%; inactive = the rest.

SMILES | mHTT-CaM PPI inh | Pf apPOL block
CC(C)c1cc(C2CCCN2C(=O)c2cc(-c3ccc(F)cc3)no2)on1 (stereo unspecified) | i | i
CCOc1cccc(C(Nc2ccccn2)c2ccc3ccc(C)nc3c2O)c1 (stereo unspecified) | 59 | i
CCOc1ccc(NC(=O)c2nnn(-c3cccc(C)c3)c2N)cc1 | i | i
CC1=NN(c2ccccc2)C(=O)/C1=C/c1ccc(-c2cccc(C(=O)O)c2)o1 | 76 | i
CCCNC(=O)C1CCN(c2cnn(Cc3ccccc3)c(=O)c2)CC1 | i | i
Cc1ccc(C2=NN(C(=O)CN3CCOCC3)C(c3ccccc3Cl)C2)cc1 (stereo unspecified) | i | i
O=C1CC(C(=O)N2CCc3ccccc3C2)CN1CCc1c[nH]c2ccc(Cl)cc12 (stereo unspecified) | 65.0 | i
COc1ccc(NC(=O)c2cc3c(n2C)CCN(Cc2ccc(F)cc2)C3)cc1 | 99 | i
OCCn1c(-c2ccc(Cl)c(Cl)c2)csc1=Nc1ccccc1 | 100 | i
CC1Cc2ccccc2N1C(=O)Cc1cc(-c2ccco2)on1 (stereo unspecified) | i | i
CCN(CC)c1ccc(N=Cc2c[nH]c3ccccc23)cc1 | 83.0 | i
CN(CC(=O)N1N=C(c2ccccc2Cl)CC1c1ccc(F)cc1)C(=O)C1CC1 (stereo unspecified) | i | i
CN(CC(=O)NC1CCCCC1)S(=O)(=O)c1ccc2[nH]c3c(c2c1)CCCC3 | 97 | i
O=C(NCc1ccccn1)c1nc(-c2ccc(Cl)cc2)n2c1CCCCC2 | 54 | i
Cc1ccc(C(=O)c2ccccc2)cc1[N+](=O)[O-] | i | i
O=C(Nc1nnc2ccccn12)c1ccc(Cl)cc1 | 52 | i
O=C(CCc1ccccc1)NC(c1cccs1)c1cc(Cl)c2cccnc2c1O (stereo unspecified) | i | i
Clc1ccc(-c2nc(-c3ccc(-n4ccnc4)nc3)no2)cc1 | i | i
Cc1ccc(CN2CN(c3ccccc3)c3ncccc3S2(=O)=O)cc1 | i | i
CC(C)(C)c1cc(Br)ccc1OCC(=O)Nc1ccc(S(N)(=O)=O)cc1 | i | i
O=C(Nc1cccc(-c2ccc(N3CCOCC3)nn2)c1)c1cc(-c2ccco2)on1 | 55.3 | i
COc1cccc(-c2nnc3n2N=C(c2ccc(O)c(O)c2)CS3)c1 | 52.0 | i
O=C(Cc1csc(NC(=O)c2cnccn2)n1)Nc1nc(-c2cccnc2)cs1 | 100 | 55
O=C(Cn1c(=O)nc(-c2ccccc2)c2cc(Cl)ccc21)NCc1cccs1 | i | i
C[C@H]1C(c2ccccc2)=NN(c2ccccc2)[C@@H]1CO | i | i
SMILES | mHTT-CaM PPI inh | Pf apPOL block
NC(N)=NN=C(/C=C/c1ccc([N+](=O)[O-])o1)/C=C/c1ccc([N+](=O)[O-])o1 | 100 | nt
CN(Cc1ccccc1)c1nc(-c2ccco2)cc(C(F)(F)F)n1 | i | i
COc1ccc(-c2nccc(C3CCCN(C(=O)Cc4ccc(F)cc4)C3)n2)cc1 (stereo unspecified) | i | i
CC(=O)NC1CCCc2c1[nH]c1ccc(C)cc21 (stereo unspecified) | i | 98.7
NCc1cccc(Oc2ccccc2)c1 | i | i
COc1ccc(-n2nc(C(=O)N3CCC(C)CC3)c3ccccc3c2=O)c(OC)c1 | i | 51.4
O=C1C(c2ccccc2)=C(c2ccccc2)c2ccccc21 | i | i
COc1cc(C(=O)Nc2nc(-c3ccc(Cl)cc3)cs2)cc(OC)c1OC | i | i
COc1ccc(N(CC(=O)Nc2ccc(C)c(C)c2)S(C)(=O)=O)cc1OC | i | i
Cc1cccc(OCc2nc(C(=O)NC(C)C)cs2)c1 | i | i
COc1cc(OC)c2c(-c3cccc(-c4cccc(C)c4)c3)cc(=O)oc2c1 | i | i
O=C(Nc1ccc(Cl)cc1)N(Cc1cccnc1)Cc1ccccc1Cl | i | i
O=C(Nc1nc(-c2ccccn2)cs1)c1ccc(Oc2ccccc2)cc1 | 94 | i
Cc1cc(O)c(C=Nc2cc(Cl)ccc2O)cc1C | 52.0 | i
COc1ccc(CN2CCc3cc(OC)c(OC)cc3C2)cc1OC | i | i
COc1ccc(OC)c(-c2cc3ccc(OC(=O)C(C)C)cc3oc2=O)c1 | i | i
Cc1c(C2CCN(C(=O)c3ccnn3C)CC2)noc1N | i | i
c1ccc(CNc2nc(-c3ccncc3)nc3c2CCC3)nc1 | i | i
COCCn1c(C2CCN(C(=O)c3cccc(Cl)c3)C2)nc2cccnc21 (stereo unspecified) | i | i
O=C1NCC(CN(c2ccccc2)c2ccccc2)O1 (stereo unspecified) | 83 | i
CCn1c(N2CCC(C(=O)N3CCN(c4ccccc4F)CC3)CC2)cc(=O)n(C)c1=O | 61.9 | i
O=[N+]([O-])c1cccc(/C=C/c2ccc3ccccc3n2)c1 | i | i
CC(C)(Oc1ccc(Cl)cc1)C(=O)N1CCN(c2ccc(F)cc2)CC1 | 94 | i
CC(=O)Nc1ccc(-c2noc(C3CCN(C(=O)c4sccc4C)CC3)n2)cc1 | i | i
Cc1cccc(C(=O)NCc2ccc(-n3ccnc3)cc2)c1 | i | i
SMILES | mHTT-CaM PPI inh | Pf apPOL block
COc1ccccc1-c1nc(C2CCN(C(=O)Cc3c[nH]c4ccccc34)CC2)no1 | 76.3 | i
COc1cccc(CNC(=O)N2CCC3(CC2)Nc2ccccc2-n2cccc23)c1 | 61.4 | i
CCN(CC)C(=O)c1cc2c(s1)CCC(C(=O)N1CCCCC1)C2 (stereo unspecified) | i | i
CCN(CC)S(=O)(=O)c1ccc(-c2csc(=Nc3ccc(C)cc3)n2C)cc1 | i | i
COc1ccccc1CC(=O)Nc1ccc2c(c1)OCO2 | i | i
O=C(c1ccccc1)N1CCc2nc3cc(-c4ccccc4Cl)[nH]n3c(=O)c2C1 | i | i
Cc1ccc(NC(=O)CN2CCC(C(=O)O)CC2)c(C)c1 | i | i
O=[N+]([O-])c1ccc(-c2cn3c(n2)SCC3)cc1 | i | i
Cc1ccc(NC(=O)C2CCC(N3C(=O)c4ccccc4C3=O)CC2)cc1Cl (stereo unspecified) | i | i
COc1cc(OC)cc(C(=O)Nc2nc(-c3ccccn3)cs2)c1 | 100 | i
Cn1c(=O)n(CCCC#N)c2cncnc21 | i | i
CCOc1cc(/C=C2/SC(=Nc3cccc(C(=O)O)c3)NC2=O)ccc1OC | 51 | i
Cc1ccc2c(c1C)-n1cccc1C1(CCN(C(=O)Cc3ccccc3Cl)CC1)N2 | 56 | i
Cc1ccc(C2CC(c3ccccc3)=NN2C(=O)CCC(=O)O)cc1 (stereo unspecified) | i | i
CCNC(=O)C1CC(c2ccccc2)CN(C(=O)Cc2ccccc2)C1 (stereo unspecified) | i | i
